# Values joined by “and” are separate entries in the source; they are usually repeats but may differ in a detail not shown here. Equal entries are not always repeated. About 79,000 compounds went through this panel and 15% of them were active in at least one assay; those are over-represented in the sample as a whole. Values without a mark were called inactive. Active and inactive are the calls of the source. No stated cut-off is given here; in the data, active means growth inhibition above about 70%; inactive means the rest. Where a SMILES comes first, the peptide text is derived from it. The star is where a group is joined. Cbz = O=C(OCc1ccccc1)*
# What was measured:
# [1] = NCI Yeast Anticancer Drug Screen. Data for the rad50 strain (AID 155);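 further: 0% = growth of vehicle-only cultures of the same strain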; details: S. cerevisiae rad50 strain growth inhibition, hits give high values; at 50.0 µM unless noted
# Procedure, shortened: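 Vehicle-treated cultures provide the reference for the growth inhibition reported for compound-exposed, repair-deficient yeast.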
# [2] = NCI Yeast Anticancer Drug Screen. Data for the mec2-1 strain (AID 157); details: S. cerevisiae mec2-1 strain, hits give high values; at 50.0 µM unless noted
# Procedure, shortened: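 Growth inhibition is read against vehicle-treated controls after compound exposure of the mec2-1 yeast strain, which is defective in DNA damage repair or cell cycle control.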
# [3] = NCI Yeast Anticancer Drug Screen. Data for the sgs1 mgt1 strain (AID 161);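 further: 0% = growth of cultures given vehicle only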; details: S. cerevisiae sgs1 mgt1 strain, hits give high values; at 50.0 µM unless noted
# Procedure, shortened: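 This yeast growth screen uses a strain with defined DNA-repair lesions; compound-treated growth is compared with vehicle-treated growth.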
# [4] = NCI Yeast Anticancer Drug Screen. Data for the cln2 rad14 strain (AID 165);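 further: 0% = growth equal to vehicle treated cultures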; details: S. cerevisiae cln2 rad14 strain, hits give high values; at 50.0 µM unless noted
# Procedure, shortened: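 Growth inhibition, relative to vehicle-treated controls, is the read-out. The test organism is a yeast strain with defined genetic alterations, cln2 rad14.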
# [5] = NCI Yeast Anticancer Drug Screen. Data for the bub3 strain (AID 167); details: S. cerevisiae bub3 mutant strain, hits give high values; at 50.0 µM unless noted
# Procedure, shortened: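 Mutant yeast screening strain plus compound; vehicle-treated cultures serve as the 0% inhibition reference.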
# [6] = NCI Yeast Anticancer Drug Screen. Data for the mlh1 rad18 strain (AID 175); details: S. cerevisiae mlh1 rad18 strain growth inhibition, hits give high values; at 50.0 µM unless noted
# Procedure, shortened: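 Cells of a genetically altered yeast strain, deficient in DNA damage repair, were treated with compound. Their growth was then compared with that of vehicle-treated cultures to give inhibition.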
Structure (SMILES),growth inhibition [1],growth inhibition [2],growth inhibition [3],growth inhibition [4],growth inhibition [5],growth inhibition [6]
CCCCCCCCCCCCC,-36.4%,-45.8%,-18.2%,3.7%,-50%,-20.9%
CCOc1ccc2c(c1)S(=O)(=O)OC2=O,-11.1%,0.6%,7%,25.6%,5.2%,2.35%
Cc1ccc(S(=O)(=O)N/N=C/c2ccoc2)cc1,-32.1%,-8.6%,-17.1%,-3.9%,4.45%,-14.4%
Nc1nc(-c2ccc(Cl)cc2)cc(-c2cc(-c3ccc(Cl)cc3)nc(N)n2)n1,6.7%,-12.9%,-8.15%,-16%,-11.2%,25.4%
Cc1cccc2oc3c(c(=O)c12)CC(O)C(C)(C)O3 (stereo not drawn),15.6%,-3.85%,20.7%,-7.85%,5.65%,-45%
Nc1ncnc(Nc2ccc(Cl)cc2Cl)n1,5.05%,-11.7%,5.75%,1.85%,5.25%,-7.05%
CCN(CC)c1nc(Cl)nc(Nc2ccc3cc(-c4ccccc4)c(=O)oc3c2)n1,-9.15%,-24.9%,-8.1%,8.05%,-12.7%,-7.25%
O=C1c2ccccc2C(=O)N1CCS(=O)(=O)O,8.65%,18.1%,14.2%,-7.55%,10.2%,9.9%
CCO[C@@H]1OC(=O)[C@H]2C(c3ccccc3)=NO[C@@H]12,-13.2%,-22.4%,-9.7%,7.55%,13.7%,-4.15%
CC(=O)N(C(C)=O)c1c(N)n(C)c(=O)[nH]c1=O,12.7%,-4.85%,6.6%,14.3%,2.75%,8.5%
Cc1no[n+]([O-])c1/C=N/NS(=O)(=O)c1ccccc1,2.25%,-17.6%,-12.9%,-6.05%,-2.7%,-23.1%
CC(=O)OC1CC2C3CCc4cc(O)ccc4C3CCC2(C)C1 (stereo not drawn),22.4%,-15.8%,-8%,6.7%,-0.05%,3.2%
O=C(NC(CO)Cc1ccccc1)OCc1ccccc1 (stereo not drawn),-4.15%,-5.25%,0%,5.45%,8.1%,-7.65%
O=[N+]([O-])c1ccc(N=Cc2ccc(N(CCF)CCF)cc2)cc1,6.9%,15.9%,16.1%,-60%,-9.2%,10.9%
OCC[P+](c1ccccc1)(c1ccccc1)c1ccccc1,17.6%,12.1%,-6.2%,16.4%,-6.05%,-11.3%
COc1ccc(/C=C2\C(=O)Nc3ccccc32)cc1OC,-3.4%,5.45%,-9%,-10.4%,-1.95%,-4.4%
O=C1CCCC(=O)N1n1c(Cc2ccc(Cl)cc2)n[nH]c1=O,-31.6%,-11.8%,1.3%,7.5%,-19.6%,-1.5%
CCCCCCCCCCCCCCCC[N+](C)(C)CC#N,99.4% (active),99.3% (active),99.2% (active),99% (active),99.2% (active),99.5% (active)
O=C1C=C(C2=CC(=O)c3cccc(O)c3C2=O)C(=O)c2c(O)cccc21,-32.5%,-13%,-9.9%,-46%,-8.5%,-4.7%

Structure (SMILES),growth inhibition [1],growth inhibition [2],growth inhibition [3],growth inhibition [4],growth inhibition [5],growth inhibition [6]
COc1ccc(/C=C(/NC(=O)c2ccccc2)C(=O)O)c(OC)c1,-7.35%,-5.1%,1.2%,-61.4%,-10.1%,-9.65%
Cc1ccc(S(=O)(=O)NNC(=O)CCn2[nH]c(=O)c(Cl)c(Cl)c2=O)cc1,-16.9%,-9.65%,-8.1%,-38.1%,-0.3%,-12.1%
NCC(=O)c1ccc(CCC(=O)O)cc1,3.1%,-0.25%,-0.75%,0.25%,6.3%,2.6%
COC(=O)c1[nH]nc(-c2ccccc2)c1N,11%,2.95%,-12.8%,-51.8%,17.4%,1.9%
CCN(CC)CCCC(C)Nc1cc(OC)c2nc(C)ccc2c1OC (stereo not drawn),-2.35%,-0.4%,-14.2%,-5.9%,-3.2%,14.9%
CCC12CCCNC1c1c(n(C)c3ccccc13)C(C(=O)OC)C2 (stereo not drawn),36.9%,-2.9%,25%,25.6%,-9.05%,-20.7%
NC(CCn1cnc2c(=O)[nH]cnc21)C(=O)O (stereo not drawn),4.1%,10.3%,6.7%,-31.6%,-12.8%,-11.7%
COC(=O)C(CC(C)C)NC(=O)C(CC(N)=O)NC(=O)C(NC(=O)OCc1ccccc1)C(C)C (stereo not drawn) (Cbz-Val-Asn-Leu-OMe; configuration not given here),38.1%,24.5%,8.9%,14.7%,9.3%,36.5%
C=CC(C)(C)c1c(OC)cc(-c2ccccc2)oc1=O,-7.65%,-34.4%,29.6%,-23%,20.6%,-9.9%
O=C1C=C(c2ccccc2)C(c2ccccc2)C(c2ccccc2)C1 (stereo not drawn),1.4%,21%,16.4%,-5.35%,3.85%,-3.1%
CC(C)(O)C(O)c1ccccc1 (stereo not drawn),10.9%,7%,9.1%,2.3%,1%,1.35%
Clc1c(Cl)c(Cl)c(C[n+]2c(Cl)sc3ccccc32)c(Cl)c1Cl,12.6%,10.2%,5.05%,-6.6%,10.3%,6.2%
COC(C(=O)Nc1ccc(C)cc1)(c1ccccc1)c1ccccc1,7.4%,7.45%,-7.55%,0.65%,12.9%,23.8%
CCNC(=O)c1ccc(C(C)C)cc1,8.4%,-7.2%,14.2%,4.75%,2.15%,5.75%
COc1cccc(C)c1O,9.8%,-7.35%,-7.8%,6.55%,20.6%,3.3%
O=C1OC(C(O)C(O)CO)C(O)=C1O (stereo not drawn),16.8% and 0.95%,3.7% and 13.8%,-11.3% and -13.8%,4.25% and -8.15%,2.75% and -8.6%,19.7% and 6.2%
CCC(CC)C(=O)NCCNC(=O)C(CC)CC,5.45%,-0.9%,14.2%,-30.1%,-10.6%,-17.2%
CC1(C)CCC(CC(=O)O)(CC(=O)O)CC1,-5.25%,8.8%,-1.7%,-17.3%,-2.9%,11.4%
O=C(Nc1ccc(Cl)cc1)Nc1nnc(-c2cccc(Cl)c2)o1,5.8%,5.75%,26.9%,-51.9%,0.2%,15%

# From PubChem BioAssay (NCI)
